D3 ag: D3 dopamine receptor (human) agonism. AID 652048. max activation, %. D3R DiscoveRx beta-arrestin cells, luminescence, 90 min. 410,000 compounds, 0.58% hits. P35462; in the data active = max activation above about 30%; also: 0% is about no effect
Target sequence (P35462 whole entry, looked up): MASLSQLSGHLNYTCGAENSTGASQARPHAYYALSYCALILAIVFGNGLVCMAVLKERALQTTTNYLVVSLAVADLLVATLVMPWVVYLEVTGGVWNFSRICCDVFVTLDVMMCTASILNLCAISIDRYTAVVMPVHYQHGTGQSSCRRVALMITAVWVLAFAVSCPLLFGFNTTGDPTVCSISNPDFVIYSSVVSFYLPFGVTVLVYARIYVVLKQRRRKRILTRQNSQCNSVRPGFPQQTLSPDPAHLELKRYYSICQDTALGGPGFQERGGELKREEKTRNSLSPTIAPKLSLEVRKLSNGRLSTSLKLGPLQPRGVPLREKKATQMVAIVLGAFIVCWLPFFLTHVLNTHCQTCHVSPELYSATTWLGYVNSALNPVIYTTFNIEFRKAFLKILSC
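Agonist mode: compounds and dopamine controls were applied to plated cells for 90 min at 37 degrees C after an overnight attachment at 1500 cells/well. Luminescent read-out followed 30 - 60 minutes at room temperature with DiscoveRx detection reagent.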
SW480 rereplic: inducers of DNA re-replication in SW480 colon cancer cells; SW480 DNA re-replication, Hoechst DNA content imaging, 48 h; Potency, µM (series often up to 46.1 µM), for the others: at the top dose re-replication activation, actives largely listed as activators; 340,000 compounds, 1.8% hits; also: potency is read from the fitted curve at half-maximal effect; % of control where 0% means no effect; nearly all actives have a fitted effect of over 55% in size
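Image-based read-out: total Hoechst fluorescence of nuclei (405 nm excitation, 500-530 nm emission), with hits raising the fraction of high-intensity nuclei. SW480 colon cells incubated 48 hr with compounds at 37 C.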
KB-3-1 tox: KB-3-1 parental cell cytotoxicity; KB-3-1 viability, CellTiter-Glo ATP luminescence, 72 h; Potency, µM (titrated, usually from 46.1 µM), hits mostly cytotoxic; 400,000 compounds, 1.4% hits; AID 1347075; also: potency is read from the fitted curve at half-maximal effect; % is scaled to controls: 0 for no effect and ±100 for the full control effect; nearly all actives have a fitted effect of over 60% in size
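Luminescent ATP read-out (CellTiter-Glo) measures survival of drug-naive KB-3-1 cells after 72 h compound exposure at 37 °C. Titration series was screened from lowest to highest concentration, with DMSO vehicle plates as background controls.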
MCF10A rereplic: DNA re-replication induction in MCF 10a cells | MCF 10A DNA re-replication, Hoechst nuclear intensity, 48 h | Potency, µM (top dose mostly 46.1 µM), for the others: at the highest dose activity, positive = re-replication, hits mostly activators | 350,000 compounds, 2.9% hits; also: potency is read from the fitted curve at half-maximal effect; % of control where 0% means no effect; nearly all actives have a fitted effect of over 50% in size
KB-V1 MDR tox: kills drug-selected multidrug resistant KB-V1 cells; KB-V1 MDR cells viability, CellTiter-Glo, 72 h; Potency, µM (top dose mostly 46.1 µM), hits mostly cytotoxic; 400,000 compounds, 3.4% hits; AID 1347076; also: potency is read from the fitted curve at half-maximal effect; % is scaled to controls: 0 for no effect and ±100 for the full control effect; nearly all actives have a fitted effect of over 60% in size
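KB-V1, DMEM (no phenol red) + 10% FBS; cpd pin-transferred, titration series; 72 h, 37 degrees C; CellTiter-Glo, luminescence. Data normalized, curve-fit.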
DRD3 antagonist: D3 dopamine receptor (human) antagonism | P35462 | D3R cells, DiscoveRx beta-arrestin luminescence, antagonist mode; stronger effect = lower value | max response, negative = inhibition, % | 360,000 compounds, 2.5% hits | AID 652054; in the data active = max response below about -50%; inconclusive = no clear call, values can overlap the other calls; also: % is scaled to controls: 0 for no effect and ±100 for the full control effect
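Cells plated overnight at 1500 cells/well, then exposed to library compounds with dopamine controls for 90 minutes at 37 degrees C. DiscoveRx reagent added for 30–60 minutes at room temperature; luminescence read, quantitative HTS format.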
An asterisk follows results filed as active; i = inactive; ? = inconclusive; nt = not tested or not shown; ! = repeats disagree; [ ] = remark or other dose. Most compounds without a hit are left out; they make up all but 8.9% or so of the library. Unless noted, calls follow the shape of the dose curve; as a rule, active = well fitted curve in the direction sought with a large enough effect; inconclusive = small, poorly fitted or top-dose-only effect, or another doubt; inactive = no such curve, though single readings can be large; an effect the other way counts as inactive or inconclusive.

SMILES	D3 ag	SW480 rereplic	KB-3-1 tox	MCF10A rereplic	KB-V1 MDR tox	DRD3 antagonist
CC(=O)Nc1nc2ccccc2n1Cc1ccc(Cl)cc1	4.1	?	9.2µM*	2.7%	?	13.6
CN(CC(=O)Nc1ccc(F)cc1)C(=O)CSc1nnc(Cc2ccccc2)o1	2.7	-3.1%	i	4.0%	16.4µM*	-10.7
OC(c1ccccc1)(c1nc(-c2cc(F)cc(F)c2)cs1)C(F)(F)F (configuration not stated)	-4.6	nt	i	nt	i	0.0
Cc1cc(C)c(NC(=O)CSc2nc(=O)n(Cc3cccnc3)c3c2CCC3)c(C)c1	1.6	nt	i	nt	i	nt
CCS(=O)(=O)N1Cc2ccccc2CC1C(=O)NCC12CC3CC(CC(C3)C1)C2 (configuration not stated)	-0.6	14.9%	i	4.7%	23.1µM*	16.4
COC(=O)c1ccc(CN2CCCC(CO)(Cc3ccc(F)cc3F)C2)cc1 (configuration not stated)	-18.4	12.2%	i	22.5%	i	-95.9*
O=C(N1CCN(Cc2ccc3c(c2)OCO3)CC1)C12CC3CC(CC(C3)C1)C2	-29.5	-2.1%	i	9.7%	i	-64.2*
COc1cccc(-c2cc(C(F)(F)F)nc(N3CCN(c4ccccc4)CC3)n2)c1	3.1	-2.1%	?	?	16.4µM*	4.4
CCCSc1ccc(-c2nn(-c3ccccc3)cc2/C=C(/C#N)C(=O)N2CCOCC2)cc1	-0.5	-81.2%	?	-56.0%	23.1µM*	14.5
Cn1c(CS(=O)Cc2c(Cl)cccc2Cl)nnc1SCc1c(Cl)cccc1Cl (configuration not stated)	-1.7	5.9%	i	22.0%	5.8µM*	?
COc1ccc(NC(=O)c2sc3nc(-c4cc5ccc(OC)cc5oc4=O)[nH]c(=O)c3c2C)cc1	-10.4	nt	i	nt	i	nt
COc1ccc(/C=C/c2c([N+](=O)[O-])c(=O)n(C)c(=O)n2C)cc1O	-3.8	?	?	4.3%	?	2.4
O=C(NCc1ccc2c(c1)OCO2)c1cc(-c2ccccc2Cl)on1	-0.1	4.3%	i	?	i	-58.8*
CC(OC(=O)c1cccs1)C(=O)NC1CCCCC1C (configuration not stated)	9.8	-13.7%	i	?	i	-10.1
CCN1CCN(c2cc(C)c3cc(NC(=S)N4CCN(c5ccccc5)CC4)ccc3n2)CC1	-8.0	18.4µM*	i	20.6µM*	i	-6.6
COc1ccc(N/C=C(\C#N)c2nc3ccccc3n2C)c(OC)c1	9.8	17.0%	i	?	20.6µM*	40.3
COc1ccc(NC(=O)CSC2=Nc3ccccc3C3=NC(Cc4ccccc4)C(=O)N23)cc1Cl (configuration not stated)	-9.5	nt	i	nt	i	nt
O=C(CS(=O)(=O)c1cccc2nsnc12)Nc1ccccc1Cl	6.7	nt	i	nt	i	nt
Cc1c(N)nc([C@H](CC(N)=O)NC[C@H](N)C(N)=O)nc1C(=O)N[C@H](C(=O)N[C@H](C)[C@@H](O)[C@H](C)C(=O)N[C@H](C(=O)NCCc1nc(-c2nc(C(=O)NCCCCN=C(N)N)cs2)cs1)[C@@H](C)O)[C@@H](O[C@@H]1O[C@@H](CO)[C@@H](O)[C@H](O)[C@@H]1O[C@H]1O[C@H](CO)[C@@H](O)[C@H](OC(N)=O)[C@@H]1O)c1cnc[nH]1	12.6	nt	nt	nt	nt	nt
Cc1ccccc1CSCC(=O)c1c(N)n(CC(C)C)c(=O)n(C)c1=O	0.8	-6.9%	?	14.5%	18.4µM*	-27.5
C/C(=N\Nc1cc(Cl)nc(C)n1)c1ccccc1	-0.4	-3.0%	?	5.8%	i	17.4
C=CCn1c(NC(=O)c2ccc(C)cc2)c(C#N)sc1=N	8.5	0.8%	5.17µM*	?	1.3µM*	59.2
NNc1nc(Nc2ccc([N+](=O)[O-])cc2)nc(N2CCCCCC2)n1	-24.6	-8.0%	i	13.0%	i	-51.9*
O=C(NC(=S)N1CCN(c2ccc(C(F)(F)F)cc2[N+](=O)[O-])CC1)c1cccs1	-6.1	12.1%	i	?	14.6µM*	20.4
Brc1ccc(OCCOCCOc2cccc3cccnc23)cc1	0.5	-6.2%	i	-1.4%	18.4µM*	-9.4
SMILES	D3 ag	SW480 rereplic	KB-3-1 tox	MCF10A rereplic	KB-V1 MDR tox	DRD3 antagonist
COCc1cc(C)nc2sc3c(=O)n(-c4cc(C)ccc4C)nnc3c12	-2.8	nt	nt	nt	nt	nt
CCOC(=O)c1c(C)[nH]c(C(=O)COC(=O)CNS(=O)(=O)c2ccc(C)cc2)c1C	-3.8	-2.9%	i	-1.7%	4.61µM*	-0.4
CC(=O)O[C@@H](C)C[N+](C)(C)C	nt	2.5%[20.6 µM]	nt	1.6%[20.6 µM]	nt	nt
Cc1cc2cc(CN(Cc3ccc4c(c3)OCO4)Cc3nnnn3C3CCCC3)c(=O)[nH]c2cc1C	-2.6	-2.0%	i	-2.6%	?	16.5
CC(=NNC(=S)N1CCN(c2ccccn2)CC1)c1ccccn1	4.5	?	i	0.1%	7.31µM*	10.6
COc1cc2c(cc1OC)n(CC(=O)c1ccc(C)cc1)c(=O)n1nc(CCn3nc(C)cc3C)nc21	-2.4	nt	nt	nt	nt	nt
COc1ccc(CC(O)CC2c3c(cc4c(c3OC)OCO4)CCN2C)cc1 (configuration not stated)	-20.0	27.2%	i	-2.2%	i	-68.9*
CCOc1ccc(-c2nc3c(C#N)c[nH]n3c2NC2CCCCC2)cc1	-15.8	nt	i	nt	i	nt
COc1cc(C(=O)NCC(c2ccco2)S(=O)(=O)c2cccs2)cc(OC)c1OC (configuration not stated)	2.1	nt	i	nt	i	nt
Cc1ccc(CNC(=O)CN(c2ccc(C(C)C)cc2)S(=O)(=O)c2c(C)n[nH]c2C)cc1	2.6	nt	i	nt	i	nt
CCC(C)NC(=O)CSc1nnc(-c2ccc(C(C)(C)C)cc2)n1C (configuration not stated)	-5.7	2.2%	i	?	i	-14.7
CC1CCCN(c2ncnc3c2nnn3C)C1 (configuration not stated)	-4.7	nt	i	nt	i	nt
COc1ccc(S(=O)(=O)N2CCCCCC2)cc1N(C)S(=O)(=O)c1ccccc1	-2.0	-0.4%	i	11.6µM*	?	-6.7
COCCOC(=O)/C(=C\c1cc(C(C)(C)C)c(O)c(C(C)(C)C)c1)C(C)=O	-11.7	?	i	3.26µM*	i	-23.4
O=C1CC(c2ccsc2)c2ccc3ccccc3c2N1 (configuration not stated)	9.8	5.0%	?	?	i	-5.6
O=C(CCC1N=C2c3ccccc3N=C(SCC(=O)Nc3ccc(F)cc3)N2C1=O)NCc1cccs1 (configuration not stated)	5.9	nt	i	nt	?	nt
COc1ccc(/C=N/NC(N)=S)cc1	5.2	0.6%	i	?	?	-4.2
O=S(=O)(c1cccs1)N1CCN(CC(O)COC2CCCc3ccccc32)CC1 (configuration not stated)	4.3	-3.0%	i	2.3%	?	?
COc1ccc(Br)c(C(=O)Nc2cc3c(cc2N2CCOCC2)n(C)c(=O)n3C)c1	-5.4	nt	?	nt	i	nt
